# The whole screen tested about 2,300 compounds, of which about 1,500 (65%) were called active. The rule behind the calls is not given here. So high a share suggests a set chosen from earlier hits. The list shows a part of the results. Potency and affinity values are given separately.
# Assay: replicating M. tuberculosis growth inhibition, dose response, non-replicating M. tuberculosis project, H37Rv (AID 492952);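 note: Mycobacterium tuberculosis grown in culture; growth inhibition read after a week of incubation; 0% = bacteria alone untreated and 100% = bacteria with high antibiotic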
# Conditions: series mostly up to 50 µM; inhibition: at the top concentration
row,SMILES,inhibition
1,O=C1NC(=O)N(Cc2ccco2)C(=O)/C1=C\c1cccn1CCOc1ccc(Cl)cc1,-2.12% (inactive)
2,CCCCCOc1ccc(CSC2=NCCN2)cc1[N+](=O)[O-],3.34% (inactive)
3,Cc1cc(Br)ccc1OCCCCN1CCC(C)CC1,13.3% (inactive)
4,C=CCN(CC=C)CC(=O)Nc1ccc(S(N)(=O)=O)cc1,-1.05% (inactive)
5,NC(=O)CN1CCN(C2CC(=O)N(CCc3ccccc3)C2=O)CC1 (configuration not stated),-0.23% (inactive)
6,COC(=O)c1cccc(COC(=O)c2cc3ccccc3oc2=O)c1,5.68% (inactive)
7,O=C(COC(=O)C1CC2C=CC1C2)Nc1ccccc1 (configuration not stated),-4.32% (inactive)
8,CCC(C)n1c(=S)[nH]c2ccccc2c1=O (configuration not stated),10.9% (inactive)
9,O=c1oc2ccccc2c2c1nnn2CCO,4.47% (inactive)
10,CCOC(=O)c1sc(NC(=O)CCN2CC(C)OC(C)C2)c(C(=O)OCC)c1C (configuration not stated),-3.06% (inactive)
11,OCC1(CCOc2ccccc2)CCN(Cc2cc(Cl)ccc2O)CC1,-8.49% (inactive)
12,c1ccc(OCc2nn3c(-c4ccccn4)nnc3s2)cc1,10.3% (inactive)
13,O=[N+]([O-])c1ccc(-c2nc3ccc([N+](=O)[O-])cc3[nH]2)cc1,8.42% (inactive)
14,O=[N+]([O-])c1ccc2nc(SCc3cn4ccccc4n3)[nH]c2c1,-0.45% (inactive)
15,C/C(=N/NC(=O)c1cc2ccccc2cc1O)C1C(=O)c2ccccc2C1=O,-4.56% (inactive)
16,O=C(NCC1CCCCC1)c1ccc([N+](=O)[O-])cc1,-4.51% (inactive)
17,Nc1c(Cl)cc(Cl)cc1C(=O)OCC(=O)N1CCCC1,-1.22% (inactive)
18,O=C(COC(=O)c1ccc(Br)o1)NC1CCCCC1,15.1% (inactive)
19,O=C(CCSc1ccc(Cl)cc1)NC1CCCC1,6.09% (inactive)
20,Oc1ccc2cc(Br)ccc2c1CN1CCCC1,-13.2% (inactive)
21,CCCOC(=O)NC1CCS(=O)(=O)C1 (configuration not stated),-8.04% (inactive)
22,CCCCN(C/C=C/c1ccccc1OC)Cc1ccccc1,4.31% (inactive)
23,CCOC(=O)C1CCN(Cc2ccc(-c3ccccc3)cc2)CC1,-1.35% (inactive)
24,CC(C)N=C1SC(CC(=O)Nc2ccccc2)C(=O)N1C(C)C (configuration not stated),-8.82% (inactive)
25,O=C(COC(=O)c1ccccc1Br)Nc1ccccc1F,9.48% (inactive)

row,SMILES,inhibition
1,CCOC(=O)C1=C(C)NC(=O)NC1c1ccc(-c2ccc(F)cc2)o1 (configuration not stated),10.4% (inactive)
2,Fc1ccc(-c2nnc(-c3ccc(F)cc3)o2)cc1,-2.38% (inactive)
3,CCC(C)(C)NC(=O)c1ccc(Br)o1,-1.76% (inactive)
4,CCC(=O)c1ccc(OC(=O)c2ccc(Br)o2)cc1,9.11% (inactive)
5,O=C(NC1CCCC1)c1nc2c(nnn2Cc2cccc(Cl)c2)c(=O)[nH]1,18.1% (inactive)
6,NC(=O)c1cccnc1Nc1cccc(F)c1,4.49% (inactive)
7,COc1ccc(O)c(C(=O)CC(=O)c2ccc(F)cc2)c1,23.9% (inactive)
8,c1ccc(-c2noc(CC3CCCCC3)n2)nc1,-1.22% (inactive)
9,Sc1oc(-c2ccccc2)cc1C=Nc1ccccc1,0.97% (inactive)
10,COc1ccc(NC(=O)CO/N=C2/CCCc3nonc32)c(OC)c1,-3.53% (inactive)
11,O=C(N/N=C/c1cc(Br)cc(Br)c1O)c1cccc(N2CCCC2=O)c1,3.22% (inactive)
12,O=C(N/N=C/c1ccccc1O)c1cccc(C(F)(F)F)c1,14.5% (inactive)
13,CCCNC(=O)OCC12CC3CC(CC(C3)C1)C2,-7.66% (inactive)
14,O=C(COC(=O)c1ccccc1)NC12CC3CC(CC(C3)C1)C2,-0.01% (inactive)
15,CCCCCCCC(=O)N/N=C(\C)c1ccc(O)cc1O,-8.78% (inactive)
16,CSC1=N/C(=C\c2ccc(Br)o2)C(=O)S1,5.39% (inactive)
17,CC(=O)Nc1cccc(-c2nc3ccccc3c(=O)o2)c1,7.03% (inactive)
18,O=C(N/N=C/c1cn[nH]c1-c1ccccc1)c1ccco1,1.45% (inactive)
19,O=C(NNC1CC(=O)N(c2ccccc2)C1=O)c1ccco1 (configuration not stated),-0.27% (inactive)
20,N[C@@H](Cc1ccccc1)c1nnc(SC/C=C/c2ccccc2)o1,7.63% (inactive)
21,O=C(NCCc1ccccc1)c1nc(-c2cccs2)no1,2.65% (inactive)
22,O=[N+]([O-])c1cncc([N+](=O)[O-])c1Nc1cccc(O)c1,28.7% (inactive)
23,O=S(=O)(NCc1cccnc1)c1ccc(Cl)c(Cl)c1Cl,-3.75% (inactive)
24,Clc1ccc(SCCOCCN2CCc3ccccc3C2)cc1,4.11% (inactive)
25,Clc1ccc(OCCCCN2CCc3ccccc3C2)cc1,15.9% (inactive)

row,SMILES,inhibition
1,CC1=NN(C(=O)c2ccccc2)C(O)(c2ccc(Br)cc2)C1 (configuration not stated),27.1% (inactive)
2,CC1=NN(C(=O)c2ccccc2Cl)C(O)(c2ccccc2)C1 (configuration not stated),1.28% (inactive)
3,CCc1ccc(N2C(=O)CC(N3CCC(C(=O)OC)CC3)C2=O)cc1 (configuration not stated),0.16% (inactive)
4,CCCOc1ccc(N2C(=O)CC(N3CCCC(C(=O)N4CCCC4)C3)C2=O)cc1 (configuration not stated),-0.96% (inactive)
5,CCOc1ccc(N2CC(=O)Nc3ccccc3NCC2=O)cc1,5.63% (inactive)
6,CCCCCCOc1ccc(N2C(=O)CC(N3CCN(C(=O)c4ccco4)CC3)C2=O)cc1 (configuration not stated),-5.2% (inactive)
7,COc1ccc(OC(=O)C2CC(=O)N(c3ccc(C)cc3)C2)cc1 (configuration not stated),25.1% (inactive)
8,C#CCOc1coc(COC(=O)c2ccccc2)cc1=O,-6.59% (inactive)
9,CSC1=N/C(=C\c2ccc3c(c2)OCO3)C(=O)S1,-2.2% (inactive)
10,O=C1CC(N2CCC(c3nc4ccccc4o3)CC2)C(=O)N1 (configuration not stated),-3.04% (inactive)
11,NC(=O)/C(=N\OC(=O)c1ccco1)c1nc(-c2ccc(Br)cc2)cs1,7.99% (inactive)
12,Cc1[nH]n(-c2ccccc2)c(=O)c1C=Nc1cnc2ccccc2c1,0.8% (inactive)
13,C/C(=N\NC(=O)CCc1ccccc1)C1C(=O)c2ccccc2C1=O,2.42% (inactive)
14,CC(C)(C)c1ccc(S(=O)(=O)NNC(=O)c2cc3ccccc3[nH]2)cc1,-2.17% (inactive)
15,Cc1ccc(S(=O)(=O)NCc2ccc(C(=O)NCCCN3CCC(Cc4ccccc4)CC3)cc2)cc1,8.86% (inactive)
16,CN(C)CCC(=O)N1c2ccccc2Sc2ccc(C(F)(F)F)cc21,-0.36% (inactive)
17,Oc1ccc(Br)cc1-c1ccn[nH]1,11.7% (inactive)
18,CC(NC(=O)c1cc2ccccc2oc1=O)c1ccccc1 (configuration not stated),2.61% (inactive)
19,Cc1ccc(C(C)NC(=O)c2cc3ccccc3oc2=O)cc1C (configuration not stated),-6.44% (inactive)
20,O=C(NC1CCOc2ccccc21)c1ccc(Cl)nc1 (configuration not stated),-5.08% (inactive)
21,CCOc1ccc(NC(=O)COc2ccc3c(c2)OCO3)cc1,11% (inactive)
22,O=C(Nc1ccc([N+](=O)[O-])cc1)c1ccc(Cn2cc([N+](=O)[O-])cn2)cc1,-2.2% (inactive)
23,C=CCOc1ccc(CNCCO)cc1OCC,6.25% (inactive)
24,CC(C)(C)c1cc(CN2CCN(CCO)CC2)cc(C(C)(C)C)c1O,2.66% (inactive)
25,CCn1c(O)c(C(=O)CC2NCCc3ccccc32)c(=O)n(CC)c1=S (configuration not stated),5.15% (inactive)

row,SMILES,inhibition
1,O=C(NNc1nc2ccccc2s1)Nc1ccc(F)cc1,-2.93% (inactive)
2,Cc1ccc(CNC(=O)c2cnccn2)cc1,-4.77% (inactive)
3,Cc1ccc2nc(NC(=O)COC(=O)c3ccc(Br)o3)sc2c1,-1.01% (inactive)
4,CCN(CC)c1ccc(NC2CC(=O)N(CCc3ccc(OC)cc3)C2=O)cc1 (configuration not stated),6.5% (inactive)
5,CC(C)(C)c1csc(NC(=O)c2ccccc2O)n1,1.64% (inactive)
6,O=C(NCc1ccc2c(c1)OCO2)c1ccc(Cl)s1,-0.4% (inactive)
7,CCCNC(=O)N1CCC(c2ccc3c(c2)OCO3)CC1,-0.57% (inactive)
8,O=C(CN1CCN(c2ccccc2O)CC1)Nc1ccc2c(c1)CCC2,4.17% (inactive)
9,Cc1ccc(NC(=O)COc2ccc3c(c2)CCC3)nc1,24.1% (inactive)
10,O=C1C=CC(=O)N1N(c1ccccc1)c1ccccc1,-5.47% (inactive)
11,COc1ccc(C(=O)NNC2=C(C(=O)C(F)(F)F)CCC2)cc1,3.23% (inactive)
12,CC1C/C(=N/N2C(=O)CSC2=S)CC(C)(C)C1 (configuration not stated),-2.91% (inactive)
13,Fc1ccc(N2CCN(Cc3nnc(-c4ccccc4)o3)CC2)cc1,6.29% (inactive)
14,O=C1CC(N2CCN(c3ccc(F)cc3)CC2)C(=O)N1Cc1ccccc1 (configuration not stated),-0.37% (inactive)
15,O=C(CN1CCN(c2ccc([N+](=O)[O-])cc2)CC1)Nc1ccccn1,-1.52% (inactive)
16,O=C1CCCC(O)=C1C=Nc1ccc2c(c1)oc1ccccc12,20.6% (inactive)
17,C/C(=N\NC(=O)c1nn(C)cc1Cl)c1ccncc1,-4.13% (inactive)
18,CCOC(=O)c1ccc(N=CC2=C(O)CC(C)(C)CC2=O)cc1,10.5% (inactive)
19,O=C(Nc1ccc(Cl)cc1)C1CCCC1,1.54% (inactive)
20,CSc1nc(=S)cc(C)[nH]1,5.22% (inactive)
21,CCOC(=O)Cn1cc(C#N)c2ccccc21,14.6% (inactive)
22,CSc1nnc(Cc2ccc3c(c2)OCO3)o1,19.4% (inactive)
23,CC(C)c1ccc(OCC(=O)NC2=NCCS2)cc1,-0.2% (inactive)
24,O=S(=O)(Nc1nccs1)c1ccc(NCc2cc(Br)cc(Br)c2O)cc1,-4.18% (inactive)
25,COc1cc(C=O)ccc1OCCOCCOc1ccc(Cl)cc1,3.59% (inactive)

row,SMILES,inhibition
1,Cc1cccnc1NC(=O)C1COc2ccccc2O1 (configuration not stated),3.27% (inactive)
2,Cc1ccccc1NC(=O)C1COc2ccccc2O1 (configuration not stated),1.97% (inactive)
3,CCc1ccccc1NC(=O)C1COc2ccccc2O1 (configuration not stated),7.64% (inactive)
4,COc1ccc(NC(=O)C2COc3ccccc3O2)cc1 (configuration not stated),3.23% (inactive)
5,CC(=O)c1cccc(NC(=O)C2COc3ccccc3O2)c1 (configuration not stated),1.76% (inactive)
6,CCN(CC)C(=O)c1sc2nc(-c3ccccc3)ccc2c1N,8.17% (inactive)
7,O=C(COC(=O)c1ccccc1)NCc1cccs1,6.1% (inactive)
8,C=CCn1c(O)c(C(C)=Nc2ccc(C(=O)OCC)cc2)c(=O)[nH]c1=O,6.12% (inactive)
9,Cc1cc(C)c2c(=O)n(CC(=O)Nc3cccc(Cl)c3C)sc2n1,3.34% (inactive)
10,CC1CCc2c(sc3nc(CSc4ncn[nH]4)[nH]c(=O)c23)C1 (configuration not stated),-0.8% (inactive)
11,Cc1ccc(CC(=O)Nc2ccc(Cl)cn2)cc1,0.6% (inactive)
12,Cc1ccc(NC(=O)CN(C)CC(=O)Nc2ccc(F)c(Cl)c2)cc1,6.56% (inactive)
13,COc1ccc(N2C(=O)CC(Sc3nc4ccccc4s3)C2=O)cc1OC (configuration not stated),-5.21% (inactive)
14,Cc1nc2ccc(NC(=O)COc3cccc(F)c3)cc2s1,16.1% (inactive)
15,N#Cc1cc(N)ccc1-n1cccc1,1.99% (inactive)
16,CCN1C(=O)CC(N2CCC(c3nc4ccccc4[nH]3)CC2)C1=O (configuration not stated),-1.46% (inactive)
17,CC(C)(C)NCc1cc(Br)ccc1OCc1cccs1,11.7% (inactive)
18,CCCCOC(=O)c1ccc(OC(=O)c2cccnc2)cc1,4.1% (inactive)
19,CC(C)CN1C(=O)/C(=C(/C#N)C(=O)NC2CCCCC2)c2ccccc21,-4.08% (inactive)
20,CC1(c2nnc(-c3ccc(F)cc3)o2)CC(c2cccc(Cl)c2)=NO1 (configuration not stated),5.2% (inactive)
21,COc1cccc2sc(Nc3nnc(-c4cccs4)o3)nc12,-0.75% (inactive)
22,CC(C)(C)c1ccc2c(c1)OC(C(=O)N/N=C\c1ccccn1)CO2 (configuration not stated),23.2% (inactive)

# Reference: PubChem BioAssay AID492952 (Southern Research Specialized Biocontainment Screening …, 2010)
